# Test results from PubChem BioAssay (NCATS).
# Inconclusive results are not listed. The source made the active and inactive calls. Calls follow the shape of the dose curve; as a rule, active = well fitted cell-killing curve with a large enough effect; inconclusive = small, poorly fitted or top-dose-only effect, or effect the other way; inactive = no such curve, though single readings can be large or run the other way.
# Experiment: Quantitative High-Throughput drug screen in 47 multiple myeloma cell lines against the NCATS MIPE library collection: Delta47_JCRB cell viability assay (AID 1918925; also: nearly all actives have a fitted effect of over 45% in size)
# Settings: Delta47 myeloma viability, CellTiter-Glo ATP, 48 h; series mostly up to 45.8 µM
# Source text: PI: Beverly A. Mock Ph.D.
# Laboratory of Cancer Biology and Genetics,
# Center for Cancer Research, National Cancer Institute,
# National Institute of Health, Bethesda, Maryland
# Drug resistance and disease progression are common in multiple myeloma (MM) patients, underscoring the need for new therapeutic combinations. […] We hypothesized that effective combinations would reduce MYC expression and enhance p16 activity. […] These preclinical data identify potentially useful drug combinations for evaluation in drug-resistant MM and reveal potential mechanisms of combined drug sensitivity.
# Described herein is the primary MIPE qHTS used to cherrypick compounds. Validated compounds were then further tested for potential synergistic activiy.
# [1] Peat TJ, Gaikwad SM, Dubois W, Gyabaah-Kessie N, Zhang S, Gorjifard S, Phyo Z, Andres M, Hughitt VK, Simpson RM, Miller MA, Girvin AT, Taylor A, Williams D, D'Antonio N, Zhang Y, Rajagopalan A, Flietner E, Wilson K, Zhang X, Shinn P, Klumpp-Thomas C, McKnight C, Itkin Z, Chen L, Kazandijian D, Zhang J, Michalowski AM, Simmons JK, Keats J, Thomas CJ, Mock BA. Drug combinations identified by high-throughput screening promote cell cycle transition and upregulate Smad pathways in myeloma. Cancer Lett. 2023 Aug 1;568:216284. doi: 10.1016/j.canlet.2023.216284. Epub 2023 Jun 24. PMID: 37356470; PMCID: PMC10408729.
# SEQUENCE No. (e.g., 1, 2, 3, etc.); […] (e.g., Cells, Incubation, Reagent, etc.); VALUE and DESCRIPTION.
# 1; Cells; 5 uL; white, solid bottom 1536-well Greiner assay plate.
# 2; Compounds; 23 nL; Kalypsis pin tool (Wako USA) equipped with a 1536-well pin head to transfer to the assay plates.
# 3; Incubation; 48 hours; 37C incubation.
# 4; Reagent;5uL; CellTiter Glo (Promega).
# 5; Detector; 425V; Luminescence; Viewlux PerkinElmer.
# NOTES (numbers refer to Sequence numbers above)
# 1. The cell-based screening methods employed in this study were like those previously published. Briefly, the corresponding myeloma cell lines were screened in 1,536-well plates with 500 cells, 5-uL per well for inhibition of cell viability (assessed by measuring ATP levels with CellTiterGlo).
# 2. NCATS MIPE 4.0 library of approved and investigational drugs were added using the Kalypsis pin tool. Wells treated with DMSO only for 100% viability and media only wells for 0% viability were used as controls.
# 3. The assay plates were covered and incubated for 48 hours in a 37C, 5% CO2 incubator with controlled humidity.
# 4. After 48 hours, CellTilter-GloTM luminescent substrate mix (Promega) reagent was added to the assay plate and plates we incubated for 5 min at room temperature.
# 5. Signal was measured as median relative luminescence units on a ViewLux (PerkinElmer) multiplate reader.
# [1] Heske CM, Davis MI, Baumgart JT, Wilson K, Gormally MV, Chen L, Zhang X, Ceribelli M, Duveau DY, Guha R, Ferrer M, Arnaldez FI, Ji J, Tran HL, Zhang Y, Mendoza A, Helman LJ, Thomas CJ. Matrix Screen Identifies Synergistic Combination of PARP Inhibitors and Nicotinamide Phosphoribosyltransferase (NAMPT) Inhibitors in Ewing Sarcoma. Clin Cancer Res. 2017 Dec 1;23(23):7301-7311. doi: 10.1158/1078-0432.CCR-17-1121. Epub 2017 Sep 12. PMID: 28899971; PMCID: PMC6636827.
# Potency is read from the fitted curve at half-maximal effect.
row,SMILES,Potency
1,COC[C@@H](NC(C)=O)C(=O)NCc1ccccc1,inactive
2,C[C@@H]1O[C@@H](O[C@H]2C[C@@H](O)[C@]3(CO)[C@H]4[C@H](O)C[C@]5(C)[C@@H](C6=CC(=O)OC6)CC[C@]5(O)[C@@H]4CC[C@]3(O)C2)[C@H](O)[C@H](O)[C@H]1O,29.6 nM (active)
3,Cn1cc(C2=C(c3cn(C4CCN(Cc5ccccn5)CC4)c4ccccc34)C(=O)NC2=O)c2ccccc21,5900 nM (active)
4,CN(C)[C@@H]1C(=O)C(C(N)=O)=C(O)[C@@]2(O)C(=O)C3=C(O)c4c(O)cccc4[C@@](C)(O)[C@H]3C[C@@H]12,inactive
5,COc1ccc(C(=O)c2c(C)n(CCN3CCOCC3)c3ccccc23)cc1,inactive
6,COc1ccc(C(CN(C)C)C2(O)CCCCC2)cc1 (stereo not drawn),inactive
7,Cc1cccc(C)c1NC(=O)CN1CCCC1=O,inactive
8,C[C@@H]1[C@@H](C(=O)C[C@H]2O[C@@H]3O[C@]4(C)CC[C@@H]5[C@H](C)CC[C@@H]([C@H]2C)[C@@]35OO4)O[C@@H]2O[C@]3(C)CC[C@H]4[C@H](C)CC[C@@H]1[C@@]24OO3,235 nM (active)
9,Fc1ccc(C(OCCN2CCN(CCCc3ccccc3)CC2)c2ccc(F)cc2)cc1,8330 nM (active)
10,CN(C)CCc1ccc(O)cc1,inactive
11,CCCC(C)(COC(N)=O)COC(=O)NC(C)C (stereo not drawn),inactive
12,C#CCN(C)[C@H](C)Cc1ccccc1,inactive
13,CC(O)(CS(=O)(=O)c1ccc(F)cc1)C(=O)Nc1ccc(C#N)c(C(F)(F)F)c1 (stereo not drawn),296 nM (active)
14,N[C@@H](Cc1ccc(N(CCCl)CCCl)cc1)C(=O)O,13200 nM (active)
15,CNC(=O)N1N=C(c2ccc(N)cc2)c2cc3c(cc2CC1C)OCO3 (stereo not drawn),1480 nM (active)
16,Cc1sc2c(c1C)C(c1ccc(Cl)cc1)=N[C@@H](CC(=O)OC(C)(C)C)c1nnc(C)n1-2,743 nM (active)
17,O=C(O)C(=O)c1cn(Cc2ccccc2)c2ccc(-c3ccc(OC(F)(F)F)cc3)cc12,20900 nM (active)
18,CNCC(O)c1ccc(O)cc1 (stereo not drawn),inactive
19,COC[C@H]1OC(=O)c2coc3c2[C@@]1(C)C1=C(C3=O)C2CCC(=O)[C@@]2(C)C[C@H]1OC(C)=O (stereo partly drawn),46.9 nM (active)
20,CNC(=O)c1ccc(N2C(=S)N(c3ccc(C#N)c(C(F)(F)F)c3)C(=O)C23CCC3)cc1F,4180 nM (active)
21,C=C(C)[C@H]1Cc2c(ccc3c2O[C@@H]2COc4cc(OC)c(OC)cc4[C@@H]2C3=O)O1,118 nM (active)
22,C[C@@H]1[C@@H](CC(C[C@H]2O[C@@H]3O[C@]4(C)CC[C@@H]5[C@H](C)CC[C@@H]([C@H]2C)[C@@]35OO4)C[S+](=O)([O-])c2ccc(COC(=O)N(C)C)cc2)O[C@@H]2O[C@]3(C)CC[C@H]4[C@H](C)CC[C@@H]1[C@@]24OO3 (stereo partly drawn),235 nM (active)
23,Cn1c(CCCC(=O)O)nc2cc(N(CCCl)CCCl)ccc21,1180 nM (active)
